Data on 29 sequences can be found in PMC5515408, “Sequence-specific DNA binding by MYC/MAX to low-affinity non-E-box motifs”.

In all, about 4,500 sequences were measured (“log2 normalized fluorescence”: median about -0.34, highest 2% from about 3.3 on). This excerpt belongs to a sample that is enriched for the highest values.

For this test, the target named is MAX:MAX (p21) (human, UniProt P61244-2 1-151). Briefly: protein-binding microarray (anti-MAX antibody); PBM: 15 mM Tris-HCl pH 7.5, 100 mM KCl, 0.075% NP40, 7.5 mM beta-mercaptoethanol, 375 ng/ul BSA, 8 ng/ul poly(dA-dT):(dA-dT), 550 ng complex, 60 min, room tempe; high values mean tight binding. The settings on record: protein: recombinant; tags: 6xHis; chain copies: 2; label: 3' end of printed strand (linker) attached to glass slide; dsDNA, one strand shown. The method, boiled down: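 For each of ~5000 unique double-stranded 12-nt sequences, spotted in triplicate on a custom Agilent glass array, binding of His-tagged human MYC:MAX or MAX:MAX dimers is reported as log2 normalized fluorescence. The dimers (550 ng, E. coli-expressed) were incubated for 60 min at room temperature in Tris-KCl buffer, pH 7.5, with NP40, BSA and poly(dA-dT) competitor. Detection used anti-MAX and secondary antibodies with a 543 nm scan.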
Sequence of MAX:MAX (p21) (P61244 other isoform, or with tags, fused parts or gaps): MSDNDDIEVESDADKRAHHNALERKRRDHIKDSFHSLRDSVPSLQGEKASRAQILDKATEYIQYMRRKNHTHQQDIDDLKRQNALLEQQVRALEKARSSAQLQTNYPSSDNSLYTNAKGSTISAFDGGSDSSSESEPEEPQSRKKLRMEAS
In the case of “CCGGCCGACACATGGTTTTAATAGCTAAGATTACTATATCGACG”, the binding signal was 3.32 log2 normalized fluorescence.
As for “CCGGCTAACACGTGGTTTTAATAGCTAAGATTACTATATCGACG”, the binding signal was 3.27 log2 normalized fluorescence.
Take “CCGGCTAAGACGTGGTATTAATAGCTAAGATTACTATATCGACG”: the binding signal is 1.75 log2 normalized fluorescence.
Turning to “CCGGCTGAGACACGGTATTAATAGCTAAGATTACTATATCGACG”, the binding signal is 0.481 log2 normalized fluorescence.
As to “CCGGCTGAGACACTGTATTAATAGCTAAGATTACTATATCGACG”, the binding signal was -0.484 log2 normalized fluorescence.
In the case of “CCGGCTCACACGTGGTATTAATAGCTAAGATTACTATATCGACG”, the binding signal was 3.33 log2 normalized fluorescence.
Turning to “CCGGCTAACACGCGGTCTTAATAGCTAAGATTACTATATCGACG”, the binding signal is 3.15 log2 normalized fluorescence.
The result for “CCGGCCGCCACGTGGTATTAATAGCTAAGATTACTATATCGACG” reads 3.32 log2 normalized fluorescence; that for “CCGGCACTCACGTGGTATTAATAGCTAAGATTACTATATCGACG”, 3.13 log2 normalized fluorescence.
For “CCGGCCAACACGTTGTATTAATAGCTAAGATTACTATATCGACG”, the binding signal is 3.07 log2 normalized fluorescence.
Regarding “CCGGCTCTTACGTGGTATTAATAGCTAAGATTACTATATCGACG”, the binding signal was 0.802 log2 normalized fluorescence.
With “CCGGCTGACGTGTGGTTTTAATAGCTAAGATTACTATATCGACG”, the binding signal is 1.65 log2 normalized fluorescence.
As to “CCGGCTGAGGCGGTGTATTAATAGCTAAGATTACTATATCGACG”, the binding signal is -0.63 log2 normalized fluorescence.
The result for “CCGGCTGACACGTGTACTTAATAGCTAAGATTACTATATCGACG” reads 3.15 log2 normalized fluorescence; that for “CCGGCTGAAGGCGCGTATTAATAGCTAAGATTACTATATCGACG”, -0.33 log2 normalized fluorescence; that for “CCGGCTTACACGTGGTCTTAATAGCTAAGATTACTATATCGACG”, 3.19 log2 normalized fluorescence.
Consider “CCGGCTGACGGTTCGTATTAATAGCTAAGATTACTATATCGACG”, for which the binding signal was -0.498 log2 normalized fluorescence.
As to “CCGGCTGACACGTAGCATTAATAGCTAAGATTACTATATCGACG”, the binding signal is 1.7 log2 normalized fluorescence.
Under “CCGGCGAACACGTGGTATTAATAGCTAAGATTACTATATCGACG” stands 3.34 log2 normalized fluorescence.
As to “CCGGCGAGCACGTGGTATTAATAGCTAAGATTACTATATCGACG”, the binding signal was 3 log2 normalized fluorescence.
The result for “CCGGCTCACACCTCGTATTAATAGCTAAGATTACTATATCGACG” reads 2.28 log2 normalized fluorescence.
Regarding “CCGGCCGACCCGTGGTTTTAATAGCTAAGATTACTATATCGACG”, the binding signal was 2.34 log2 normalized fluorescence.
Under “CCGGCTGACAGAACGTATTAATAGCTAAGATTACTATATCGACG” stands -0.288 log2 normalized fluorescence; under “CCGGCTGACACGTGGGGTTAATAGCTAAGATTACTATATCGACG”, 3.36 log2 normalized fluorescence.
As for “CCGGCTGAGCACAAGTATTAATAGCTAAGATTACTATATCGACG”, the binding signal was 0.993 log2 normalized fluorescence.
In the case of “CCGGCAGACACTTTGTATTAATAGCTAAGATTACTATATCGACG”, the binding signal is 0.324 log2 normalized fluorescence.
For the sequence “CCGGCTGAACGCTGGTATTAATAGCTAAGATTACTATATCGACG”, the binding signal was 0.233 log2 normalized fluorescence.
On to “CCGGCGGACACGTGGTATTAATAGCTAAGATTACTATATCGACG”, for which the binding signal was 3.33 log2 normalized fluorescence.
As for “CCGGCTGACACACGTTATTAATAGCTAAGATTACTATATCGACG”, the binding signal was 2.37 log2 normalized fluorescence.
